BoNT-F LC inh: blocks Botulinum neurotoxin F light chain protease; Multiplex microsphere protease cleavage assay, flow cytometry; inhibition, % at 10 µM; 360,000 compounds, 0.22% hits; in the data active = inhibition above about 35%, passing the limit was not always enough; inconclusive = no clear call, values can overlap the other calls; note: plate controls were buffer without enzyme for full effect and enzyme alone for no effect
Anthrax LF inh2: blocks Bacillus anthracis lethal factor protease; P15917; multiplex microsphere protease cleavage assay, LF; inhibition, % at 10 µM; 360,000 compounds, 0.12% hits; AID 588501; note: plate controls were buffer without enzyme for full effect and enzyme alone for no effect
BoNT-A LC inh2: inhibitors of Botulinum neurotoxin A light chain protease; multiplex microsphere protease substrate cleavage, flow cytometry; inhibition, % at 10 µM; 360,000 compounds, 0.17% hits; note: plate controls were buffer without enzyme for full effect and enzyme alone for no effect
Bead autofluor: flagged as autofluorescent in microsphere protease counterscreen; compound autofluorescence counterscreen, microsphere flow cytometry; stronger effect = higher value; fluorescence intensity (concentration not given with the values); 360,000 compounds, 3.1% hits; AID 624483; in the data active = fluorescence intensity above about 16000; inconclusive = no clear call, values can overlap the other calls
MazEF act: MazEF (E. coli) toxin RNase activation. AID 504720. P0AE70. activation, % at 20 µM. 350,000 compounds, 0.32% hits. FAM/BHQ RNA-DNA oligo cleavage fluorescence, 5 h; in the data active = activation above about 50%
Target sequence (P0AE70 whole entry, looked up): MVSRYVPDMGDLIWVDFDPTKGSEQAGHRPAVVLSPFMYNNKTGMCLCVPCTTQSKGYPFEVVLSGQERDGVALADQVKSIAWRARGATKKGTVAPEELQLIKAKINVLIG
* hit, by the source's call; u = inconclusive; x = no result shown. Compounds with a hit are over-represented: about 3.7% of the library has one in this group of screens. Cut-off read from the data, not from the text of the source, unless noted: active = inhibition above about 30%; inconclusive = no clear call, values can overlap the other calls; inactive = below that.

SMILES | BoNT-F LC inh | Anthrax LF inh2 | BoNT-A LC inh2 | Bead autofluor | MazEF act
COc1ccc(CCNC(=O)c2cc(S(=O)(=O)N3CCCCC3)c[nH]2)cc1OC | -12 | -7 | -1 | 6473 | 7
CCN(CC)S(=O)(=O)c1ccc(S(=O)(=O)Nc2ccc3c(c2)oc2ccccc23)cc1 | -5 | 0 | u | 20070* | 8
CC1CC(=O)c2cnc(N3CCOCC3)nc2C1 (centres undefined) | 2 | 1 | 0 | 11181 | 2
CC(C)NC(=O)c1cc(C2CCCCN2S(=O)(=O)c2ccccc2)on1 (centres undefined) | 10 | -1 | 0 | 3707 | x
COc1ccc(CNC(=O)C2CCN(C(=O)N(C)C)CC2)c(OC)c1 | -3 | -4 | u | 16860* | 4
CCC(Sc1nc(C)cc(=O)[nH]1)C(=O)Nc1nc(-c2ccccc2)cs1 (centres undefined) | -3 | -2 | -1 | 22493* | -6
CC(=O)c1ccc(Nc2nc(C(N)C(C)C)cs2)cc1 (centres undefined) | -11 | 3 | 0 | 3836 | x
Clc1cccc(Cc2ccc(Cl)nn2)c1 | 14 | 0 | 2 | 4694 | 6
O=C1Nc2c(c(=O)[nH]c(=O)n2Cc2ccccc2)C1(NS(=O)(=O)c1ccccc1)C(F)(F)F (centres undefined) | -9 | -7 | -1 | 3741 | 6
NC(=O)c1cc([N+](=O)[O-])ccc1NCc1ccccn1 | -4 | -2 | 0 | 3034 | -6
COCCCN1C(=O)C(CC(=O)NC(c2ccccc2)c2ccccc2)CC(C(=O)N2CCCCCC2)=C1C (centres undefined) | -6 | -8 | 0 | 5587 | x
Cc1ccc(NC(=O)c2c(C(F)(F)F)nn(C)c2SCc2ccc(Cl)cc2)cc1C | -11 | -1 | -4 | 18135* | -17
COc1ccccc1-c1ccc(SCc2cccc(F)c2)nn1 | -4 | -9 | 0 | 4559 | -4
Cc1cc2ncn(-c3ncnc4sc(C)c(C)c34)c2cc1C | 4 | -3 | 0 | 2856 | 3
COc1cccc(NC(=O)c2oc3ccccc3c2NC(=O)C2CC2)c1 | -5 | -2 | u | 24287* | 1
O=C(O)Cn1nnnc1-c1ccc(F)cc1 | 4 | -2 | 3 | 21941* | 1
CC[C@]12C(=O)N(C)C[C@H]([C@@H]3C(=O)N(Cc4ccccc4)C(=O)[C@@H]31)N2C(=O)c1ccc(F)cc1 | 1 | -5 | 0 | 3769 | 2
CCC(Sc1nc2ccncc2[nH]1)C(=O)Nc1cc(Cl)ccc1C (centres undefined) | -12 | -4 | -1 | 5487 | 6
Cc1ccc(-c2[nH]nc3c2C(c2ccc(OC(=O)N4CCOCC4)cc2)C(C#N)=C(N)O3)cc1 (centres undefined) | -2 | -5 | u | 16622* | -3
O=C(NCc1ccccc1)c1cc(-c2cccs2)on1 | 7 | -9 | 5 | 18644* | -7
CC1CCN(c2cc(C#N)c(C#N)cc2[N+](=O)[O-])CC1 | -3 | 0 | -1 | 23005* | 10
O=C(c1cccc(F)c1)N1CCN(c2cc(N3CCCCC3)c(F)cc2[N+](=O)[O-])CC1 | 1 | 1 | 3 | 20200* | 2
C[C@H](CO)N1C[C@H](C)[C@@H](CN(C)S(=O)(=O)c2ccccc2)Oc2c(NC(=O)CCC(F)(F)F)cccc2C1=O | 12 | -7 | 0 | 3078 | 0
Cc1cc(C)c(S(=O)(=O)Nc2ccc(Cl)cn2)c(C)c1 | x | x | x | x | 5
Cc1ccc(/C(N)=N/OC(=O)CCC2CCCCC2)cc1 | -5 | -2 | -2 | 16562* | -2
SMILES | BoNT-F LC inh | Anthrax LF inh2 | BoNT-A LC inh2 | Bead autofluor | MazEF act
Cc1nnc(SCc2ccc(F)cc2)s1 | u | -4 | 1 | 2649 | 4
CCOC(=O)c1c(C)[nH]c(C(=O)CN2CCOCC2)c1C | -2 | -2 | 0 | 23350* | -12
CCC1CCCCN1C(=O)c1cc(-c2ccc(Cl)c(Cl)c2)on1 (centres undefined) | -7 | -4 | u | 25388* | -10
O=C(CSCc1n[nH]c(=O)[nH]1)NCCOc1cccc(Oc2ccccc2)c1 | -4 | 1 | -1 | 19843* | -3
CCOC(=O)c1sc(NC(=S)NC(=O)c2ccccc2)nc1C | -5 | -3 | -1 | 4291 | 8
O=C(CCN1C(=O)/C(=C/c2ccccc2Cl)SC1=S)NCCc1ccc(O)cc1 | 6 | 1 | 3 | 5213 | 8
c1ccn2c(c1)nc1c2nc2ccccn21 | -2 | 1 | -2 | 21237* | -4
CCOc1ccc(OC(=O)C(CCS(C)(=O)=O)N2C(=O)c3ccccc3C2=O)cc1 (centres undefined) | 2 | -11 | 0 | 9598 | -11

Assay outcomes from PubChem BioAssay.
